Molecules are shown by their SMILES. Compounds without any hit were thinned out: in the full panel of roughly 83,000, 20% have a hit.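 For each line, cells grew in 96-well plates with the test compound present at a single concentration for 48 hours.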 A number with no mark means an inactive call. The source made the active and inactive calls. The calls were made as follows: active = growth percent below 10; inactive = the rest.

For 39 molecules, growth results are on record in PubChem BioAssay (NCI).

The first test relates to HS 578T breast. Briefly: NCI-60 one-dose screen, 48 h (100 = growth as untreated, 0 = no growth, -100 = all killed). The settings on record: 10 µM unless noted.
For `O=C(NCCCNc1nccc(-n2ccc3cccnc32)n1)c1c(F)cccc1F`, the growth is 103%.

Take `COc1ccc(C(=O)c2cc(OC)c3c(c2)OCO3)cc1O`: the growth is 12.2%.

For `Cc1cc(C(C)(C)C)ccc1S`, the growth is 101%. The same measure, in the same setting: then `Cn1cnc2c(N3CCN(C(=O)OCc4ccc5c(Cl)cc(Cl)c(O)c5n4)CC3)nc(Cl)nc21`, with 75.7%. For `Fc1ccccc1-c1nc(-c2nc3cc(Cl)c(Cl)cc3[nH]2)c2ccccn12`, the growth was 44%. The same measure, in the same setting: the figure for `C1=Cc2ccccc2N(c2nnc(-c3ccccc3)o2)c2ccccc21` is 102%; for `COc1cc(C2CC(c3ccc4c(c3)OCO4)=NN2C=O)cc(OC)c1OC` (stereo unspecified) it is 8.51% (active); for `COc1ccc(/C=C2/C(=O)NC(SCC(=O)N3CCN(c4cc5c(cc4F)c(=O)c(C(=O)O)cn5C4CC4)CC3)=NC2N)cc1OC` (stereo unspecified) it is 105%. `COc1cc(C2CC(c3ccc4c(c3)OCO4)=NN2C(C)=O)cc(OC)c1OC` (stereo unspecified): the growth is -7.69% (active). `COc1cc(NCCCCCN)c2ncccc2c1`: the growth was 113%. On the same count and under the same terms, the figure for `C=C1CCC2C(C)(CO)C(O)CCC2(C)C1C/C=C1/C(=O)OCC1Oc1ccccc1C` (stereo unspecified) is 105%; for `CCCCCCCCCCCCCCCCNC(=O)OC(C)C` it is 78.2%. The same measure, in the same setting: then `O=C(/C=C/c1cc(-c2ccc3c(c2)OCO3)n[nH]1)c1ccc2c(c1)OCO2`, with 95.2%; and `c1cc(C2=N[C@@H]3c4ccccc4C[C@@H]3O2)nc(C2=N[C@@H]3c4ccccc4C[C@@H]3O2)c1`, with 98.2%; and `COc1ccccc1CNCCCN1C(=O)c2ccc3c4c(ccc(c24)C1=O)C(=O)N(CCCNCCCCNCCCN)C3=O`, with -25.1% (active). Same read-out and setting: the figure for `NC(=N\N=C/c1ccc(O)cc1)/C(N)=N\N=C/c1ccc(O)cc1` is 99%; for `COc1ccc(-c2c(N)n[nH]c2-c2cc(OC)c3c(c2)OCCO3)cc1` it is 86.2%.

As to `C=C1CCC2C(C)(CO)C(O)CCC2(C)C1C/C=C1/C(=O)OCC1O/C=C/c1ccccc1` (stereo unspecified), the growth was 96.3%. The same measure, in the same setting: then `CC(C)(C)n1cc(-c2ccnc(NCCNS(=O)(=O)c3ccc(F)cc3)c2)c(-c2cccc(O)c2)n1`, with 60.3%; and `COc1ccc2c(c1)OC1=C(C(=O)OC1)C2c1cc(OC)c2c(c1)OCO2` (stereo unspecified), with 14.9%; and `CC(C)OC(=O)N1CCOCC1`, with 97.5%. On the same count and under the same terms, the figure for `CC12CCC3C4(C)COC(c5ccccc5Cl)OC4CCC3(C)C1CC(C1=CCOC1=O)O2` (stereo unspecified) is 76.1%. The same measure, in the same setting: the figure for `CCCOC(=O)n1cccc1` is 105%; for `O=S(=O)(NCCCNc1nccc(-n2ccc3cccnc32)n1)c1cccc(C(F)(F)F)c1` it is 100%.

In the case of `Cc1ccc(S(=O)(=O)NCCNc2cc(-c3cn(C(C)(C)C)nc3-c3cccc(O)c3)ccn2)cc1`, the growth is 76.6%. As for `Cc1ccc(S(=O)(=O)NCCCNc2cc(-c3cn(C(C)(C)C)nc3-c3cccc(O)c3)ccn2)cc1`, the growth was 60%. The same measure, in the same setting: then `C=C1CCC2C(C)(CO)C(O)CCC2(C)C1CC(NCc1ccccc1)C1=CCOC1=O` (stereo unspecified), with 104%; and `COc1ccc2c(c1)NC1=C(C(=O)OC1)C2c1cc(OC)c2c(c1)OCO2` (stereo unspecified), with 14%. On the same count and under the same terms, then `COc1cc(Nc2ncccc2C(=O)NCc2cn(Cc3cccc(Oc4ccccc4)c3)nn2)cc(OC)c1`, with 49.1%; and `CC12CCC3C4(C)COC(c5ccco5)OC4CCC3(C)C1CC(C1=CCOC1=O)O2` (stereo unspecified), with 107%; and `C=C1CCC2C3(C)COC(C)(C)OC3CCC2(C)C1C/C=C1/C(=O)OCC1Oc1ccccc1OC` (stereo unspecified), with 113%.

Turning to `O=C(/C=C/c1ccccc1)c1cccc(O)c1`, the growth was 110%. On the same count and under the same terms, the figure for `CC(C)(C)n1cc(-c2ccnc(NCCCNS(=O)(=O)c3ccc(F)cc3)c2)c(-c2cccc(O)c2)n1` is 52.4%; for `COc1cc(C2C3=C(COC3=O)Nc3cc4c(cc32)OCO4)cc2c1OCO2` (stereo unspecified) it is 14.6%; for `O=C(NCCNc1nccc(-n2ccc3cccnc32)n1)c1ccc(C(F)(F)F)cc1` it is 106%. `COc1cc(C2C3=C(COC3=O)Nc3cc4c(cc32)CCC4)cc2c1OCO2` (stereo unspecified): the growth is 28.4%. The same measure, in the same setting: the figure for `COc1ccc(-c2ccc(C)n2-c2ccc(-c3nc4cc(Cl)ccc4s3)cc2)cc1` is 103%. For the molecule `O=C(NCc1cn(Cc2cccc(Oc3ccccc3)c2)nn1)c1cccnc1Nc1ccc(F)cc1`, the growth is 76.7%.

Turning to `CC12CCCC(CC(=O)c3[nH]c4ccccc4c31)C2` (stereo unspecified), the growth is 12.8%.

A further test concerns NCI/ADR-RES ovarian. The test is described as above. The note with it: 10 µM unless noted.
As for `O=C(NCCCNc1nccc(-n2ccc3cccnc32)n1)c1c(F)cccc1F`, the growth was 99.4%. With `Cc1cc(C(C)(C)C)ccc1S`, the growth is 112%. Same read-out and setting: the figure for `Cn1cnc2c(N3CCN(C(=O)OCc4ccc5c(Cl)cc(Cl)c(O)c5n4)CC3)nc(Cl)nc21` is 35.3%. The same measure, in the same setting: the figure for `Fc1ccccc1-c1nc(-c2nc3cc(Cl)c(Cl)cc3[nH]2)c2ccccn12` is 76%. On the same count and under the same terms, then `C1=Cc2ccccc2N(c2nnc(-c3ccccc3)o2)c2ccccc21`, with 92.2%; and `COc1cc(C2CC(c3ccc4c(c3)OCO4)=NN2C=O)cc(OC)c1OC` (stereo unspecified), with 15.5%.

As to `COc1ccc(/C=C2/C(=O)NC(SCC(=O)N3CCN(c4cc5c(cc4F)c(=O)c(C(=O)O)cn5C4CC4)CC3)=NC2N)cc1OC` (stereo unspecified), the growth is 104%.

In the case of `COc1cc(C2CC(c3ccc4c(c3)OCO4)=NN2C(C)=O)cc(OC)c1OC` (stereo unspecified), the growth is 4% (active). Still for that read-out and setting: then `COc1cc(NCCCCCN)c2ncccc2c1`, with 109%; and `C=C1CCC2C(C)(CO)C(O)CCC2(C)C1C/C=C1/C(=O)OCC1Oc1ccccc1C` (stereo unspecified), with 81.1%; and `CCCCCCCCCCCCCCCCNC(=O)OC(C)C`, with 65.9%. Still for that read-out and setting: the figure for `O=C(/C=C/c1cc(-c2ccc3c(c2)OCO3)n[nH]1)c1ccc2c(c1)OCO2` is 102%; for `c1cc(C2=N[C@@H]3c4ccccc4C[C@@H]3O2)nc(C2=N[C@@H]3c4ccccc4C[C@@H]3O2)c1` it is 98.7%. The same measure, in the same setting: the figure for `COc1ccccc1CNCCCN1C(=O)c2ccc3c4c(ccc(c24)C1=O)C(=O)N(CCCNCCCCNCCCN)C3=O` is 4.5% (active); for `COc1ccc(-c2c(N)n[nH]c2-c2cc(OC)c3c(c2)OCCO3)cc1` it is 63.8%; for `C=C1CCC2C(C)(CO)C(O)CCC2(C)C1C/C=C1/C(=O)OCC1O/C=C/c1ccccc1` (stereo unspecified) it is 73.9%. In the case of `CC(C)(C)n1cc(-c2ccnc(NCCNS(=O)(=O)c3ccc(F)cc3)c2)c(-c2cccc(O)c2)n1`, the growth was 61.7%.

As for `COc1ccc2c(c1)OC1=C(C(=O)OC1)C2c1cc(OC)c2c(c1)OCO2` (stereo unspecified), the growth is 13.6%. Still for that read-out and setting: the figure for `CC(C)OC(=O)N1CCOCC1` is 108%; for `CC12CCC3C4(C)COC(c5ccccc5Cl)OC4CCC3(C)C1CC(C1=CCOC1=O)O2` (stereo unspecified) it is 63.2%. Still for that read-out and setting: the figure for `CCCOC(=O)n1cccc1` is 102%; for `O=S(=O)(NCCCNc1nccc(-n2ccc3cccnc32)n1)c1cccc(C(F)(F)F)c1` it is 101%. On the same count and under the same terms, the figure for `Cc1ccc(S(=O)(=O)NCCNc2cc(-c3cn(C(C)(C)C)nc3-c3cccc(O)c3)ccn2)cc1` is 67%. On to `Cc1ccc(S(=O)(=O)NCCCNc2cc(-c3cn(C(C)(C)C)nc3-c3cccc(O)c3)ccn2)cc1`, for which the growth was 72.4%. In the case of `C=C1CCC2C(C)(CO)C(O)CCC2(C)C1CC(NCc1ccccc1)C1=CCOC1=O` (stereo unspecified), the growth was 95.9%. Regarding `COc1ccc2c(c1)NC1=C(C(=O)OC1)C2c1cc(OC)c2c(c1)OCO2` (stereo unspecified), the growth was 1.91% (active).

On to `COc1cc(Nc2ncccc2C(=O)NCc2cn(Cc3cccc(Oc4ccccc4)c3)nn2)cc(OC)c1`, for which the growth was 9.54% (active). Consider `CC12CCC3C4(C)COC(c5ccco5)OC4CCC3(C)C1CC(C1=CCOC1=O)O2` (stereo unspecified), for which the growth was 98.5%.

As to `C=C1CCC2C3(C)COC(C)(C)OC3CCC2(C)C1C/C=C1/C(=O)OCC1Oc1ccccc1OC` (stereo unspecified), the growth was 85.6%.

As to `O=C(/C=C/c1ccccc1)c1cccc(O)c1`, the growth was 103%. `CC(C)(C)n1cc(-c2ccnc(NCCCNS(=O)(=O)c3ccc(F)cc3)c2)c(-c2cccc(O)c2)n1`: the growth was 53%. Still for that read-out and setting: then `COc1cc(C2C3=C(COC3=O)Nc3cc4c(cc32)OCO4)cc2c1OCO2` (stereo unspecified), with 9.84% (active); and `O=C(NCCNc1nccc(-n2ccc3cccnc32)n1)c1ccc(C(F)(F)F)cc1`, with 105%; and `COc1cc(C2C3=C(COC3=O)Nc3cc4c(cc32)CCC4)cc2c1OCO2` (stereo unspecified), with -16.6% (active). Same read-out and setting: then `COc1ccc(-c2ccc(C)n2-c2ccc(-c3nc4cc(Cl)ccc4s3)cc2)cc1`, with 95.8%; and `O=C(NCc1cn(Cc2cccc(Oc3ccccc3)c2)nn1)c1cccnc1Nc1ccc(F)cc1`, with 31.7%.

On to `CC12CCCC(CC(=O)c3[nH]c4ccccc4c31)C2` (stereo unspecified), for which the growth is 5.24% (active).
